# Among all 420,000 compounds or so, about 50,000 (12%) were called active. Where a call stands in place of a potency, no number is given. Not shown: some 26% with an inconclusive outcome. Calls come from the whole dose curve; as a rule, active = well fitted inhibition curve with a large enough effect; inconclusive = small, poorly fitted or top-dose-only effect; inactive = flat fitted curve, though single readings scatter. Many of the other results were omitted from the sample, so actives are more common in it than they were.
# Assay: qHTS for Inhibitors of human tyrosyl-DNA phosphodiesterase 1 (TDP1): qHTS in cells in presence of CPT; note: nearly all actives have a fitted effect of over 55% in size
# Settings: chicken DT40 Tdp1-/-;hTDP1 cells + 20 nM CPT, ATP luminescence, 48 h; series mostly up to 46.2 µM
# Procedure, shortened: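 Cell growth measured by CellTiter-Glo luminescence after a minimum 48 h, 37 C compound exposure with 20 nM CPT in Tdp1-knockout DT40 cells stably expressing hTDP1, seeded 400/well; qHTS titration format.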
# Potency is the fitted concentration of half-maximal effect.
row,Compound,Potency
1,Cc1cccc(CSc2nnc(C)c(=O)n2N)c1,inactive
2,CCc1nc2ccc(C(=O)NCc3ccc(OC)cc3)cn2c1N(CC)Cc1cccc(Br)c1,23.1 µM (active)
3,CC(C)CCNC(=O)CCNS(=O)(=O)c1ccc(Cl)cc1,inactive
4,N#Cc1cccc(-c2nc3cnc(N4CCNCC4)nc3n(C3CC3)c2=O)c1,5.17 µM (active)
5,CC1CCN(S(=O)(=O)c2ccc3c(c2)n(C)c(=O)n3C)CC1,inactive
6,Cc1ccnc(NC(=O)c2ccoc2C)c1,inactive
7,Cc1ccc2nc(COc3cccc(NC(=O)c4cccc(Cl)c4)c3)cc(=O)n2c1,inactive
8,O=S1(=O)C=C(SCCN2CCCC2)c2ccccc21,inactive
9,COc1cccc2c1OCC(CN1CCN(C3CCCCC3)C(CCO)C1)=C2 (stereo unspecified),inactive
10,CCC1([N+](=O)[O-])COC(c2ccc(C)cc2)OC1 (stereo unspecified),inactive
11,CC(=O)N(CN1C(=O)C2C3C=CC(C3)C2C1=O)c1cccc(Cl)c1 (stereo unspecified),inactive
12,CS(=O)(=O)Nc1cccc(-c2cn3ccccc3n2)c1,inactive
13,NC(=O)C1CCN(CC(O)CSc2ccc(F)cc2)CC1 (stereo unspecified),inactive
14,CCOc1ccccc1C(=O)Nc1ccc2c(c1)N(C)C(=O)c1ccccc1S2,4.61 µM (active)
15,Cc1cnc(NC(=O)CSc2c(Cl)cccc2Cl)s1,14.6 µM (active)
16,COC(=O)c1sc(=S)n(-c2ccc(Cl)cc2)c1C,inactive
17,CCC(C(=O)NC1CCCCC1)N(C(=O)c1snc(C(N)=O)c1N)c1ccc(OC)cc1OC (stereo unspecified),inactive
18,COC(=O)c1ccc(C)c(NC(=O)Cn2c(C)csc2=O)c1,inactive
19,CC(CC(=O)N1CCN(c2ccccc2)CC1)S(=O)(=O)c1ccc2c(c1)NC(=O)CS2 (stereo unspecified),23.1 µM (active)
20,COc1ccc(CNC(=O)C2CCCC2)cc1,inactive
21,Cn1ncc(Br)c1C(=O)NC1CCCC1,inactive
22,COc1c(N2CCN(C(=S)Nc3ccccc3F)C(C)C2)c(F)cc2c(=O)c(C(=O)O)cn(C3CC3)c12 (stereo unspecified),inactive
23,CCCNC(=O)C1(C)CCN(C(=O)c2cc(F)ccc2C)C1 (stereo unspecified),inactive
24,COc1cc(CNCCSc2nnnn2C)ccc1OCc1c(F)cccc1Cl,inactive
25,Cc1ccc2nc(-c3ccc(O)cc3)c(Nc3ccc4c(c3)OCO4)n2c1,23.1 µM (active)
26,Cc1ccc(SCC(=O)c2sc(-c3ccccc3)nc2C)cc1,inactive

row,Compound,Potency
1,CCOC(=O)c1c(C)[nH]c(CCC(=O)NCCCN2CCN(c3cc(C)ccc3C)CC2)c1C,4.61 µM (active)
2,COc1ccc(CNC(=O)[C@H](Cc2c[nH]c3ccccc23)NC(C)=O)cc1OC,inactive
3,COc1ccc2oc(=O)c(C(=O)O)cc2c1,inactive
4,CCN(CC(=O)Nc1c(F)cccc1F)C(=O)Cc1cccs1,inactive
5,COC(=O)C1CCN(C(=O)COC(=O)c2cc(S(=O)(=O)N3CCOCC3)ccc2C)CC1,inactive
6,Cc1ccc2nc(-c3cccc(Br)c3)cc(C(=O)Nn3cnnc3)c2c1,inactive
7,CCC(=O)Nc1c(C(=O)N2CCN(c3ccc(F)cc3)CC2)oc2ccccc12,13 µM (active)
8,O=C(CCc1ccccc1)Nc1ncc([N+](=O)[O-])s1,20.6 µM (active)
9,COc1ccc(NC(=O)c2cccc(Cl)c2)c[n+]1[O-],inactive
10,CN(C)CCCOc1ccc(-c2ccc3nccn3c2)cn1,inactive
11,Cc1cccc(NS(=O)(=O)c2ccc(C)c(C(=O)NCc3cccnc3)c2)c1,inactive
12,CS(=O)(=O)NC(=O)CCC/C=C\C[C@H]1C(=O)C[C@@H](O)[C@@H]1/C=C/[C@H](O)COc1ccccc1,inactive
13,CC1=C(C)CC2C(=O)N(c3cccc4ccccc34)C(=O)C2C1 (stereo unspecified),18.4 µM (active)
14,COc1cc2c(cc1CNC[C@H]1O[C@@H](n3cnc(C(N)=O)n3)[C@H](O)[C@@H]1O)OCO2,inactive
15,O=C(CCNC(=O)c1ccc(Br)cc1)NCC(c1ccco1)N1CCCCC1 (stereo unspecified),inactive
16,CC[C@@H](C)[C@H](NC(=O)CCc1c(C)c2cc3c4c(oc3c(C)c2oc1=O)CCCC4)C(=O)O,inactive
17,CC(C)N(Cc1ccccc1)C(=S)Nc1ccc(OC(F)F)cc1,inactive
18,COc1ccccc1OCCNC(=O)C(CCSC)NC(=O)COc1ccccc1 (stereo unspecified),inactive
19,CC(Nc1nc(N2CCN(CCO)CC2)nc2ccccc12)c1ccccc1 (stereo unspecified),inactive
20,O=C(O)c1ccccc1-c1ccccc1C(=O)Nc1cccc2ccccc12,inactive
21,Cn1c(=O)c2c(ncn2CC(=O)N/N=C/c2cn[nH]c2-c2ccc(F)cc2)n(C)c1=O,inactive
22,COc1ccc(NC(=O)COC(=O)Cn2c(C)nc3ccccc32)cc1OC,inactive
23,CCCc1[nH]nc2c1C(c1ccc(OC(=O)c3ccco3)cc1)C(C#N)=C(N)O2 (stereo unspecified),inactive
24,CCCCOc1ccc(C(=O)NCc2ccncc2)cc1,inactive
25,CC1=NN(C(=O)Cc2ccc(C)cc2)C(O)(c2cccnc2)C1 (stereo unspecified),inactive
